A number with no mark means an inactive call. Results filed as inconclusive are left out. Active and inactive are the calls of the source. Unless noted, calls follow the shape of the dose curve; as a rule, active = well fitted curve in the direction sought with a large enough effect in the repeat runs; inconclusive = weak or mixed curves; inactive = no such curve, though single readings can be large; an effect the other way counts as inactive or inconclusive.

A short description of test [1]: A CellTox Green Cytotoxicity Assay to monitor cytotoxicity in HepG2 cells - 8 hour (AID 1224890). Also: nearly all actives have a fitted effect of over 45% in size. The gist of the method: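 Nonlytic assay: viable cells exclude the dye, so fluorescence scales with cell death. HepG2 at 600 cells/well, compounds added after 5 h, signal read across 40 h.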
Test [2] is described as follows: qHTS assay to identify small molecule antagonists of the estrogen receptor alpha (ER-alpha) signaling pathway using the BG1 cell line in the presence of 0.1 nM 17-beta-estradiol - cell viability counter screen (AID 1259241). Also: nearly all actives have a fitted effect of over 40% in size. Also: potency is read from the fitted curve at half-maximal effect. The gist of the method:
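VM7Luc4E2 cells (endogenous full-length ER-alpha, 4xERE-luciferase), cultured 5 days in charcoal-stripped serum, exposed to compounds with 0.1 nM 17beta-estradiol (final) for 22 hr at 37C. Viability read in same wells as live-cell protease fluorescence after 30 min.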
Background: In qHTS, concentration-response curves come from the screen itself.

Test [3] can be described thus: qHTS assay to identify small molecule antagonists of the androgen receptor (AR) signaling pathway using the MDA cell line in the presence of 0.5 nM R1881 - cell viability counter screen (AID 1259242). Also: nearly all actives have a fitted effect of over 45% in size. The gist of the method:
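R1881 at 0.5 nM final stimulated MDA-kb2 cells during 16 hr compound treatment at 37C. Cytotoxicity read: CellTiter-Fluor fluorescence after 30 min.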

A short description of test [4]: qHTS assay to identify small molecule HDAC inhibitors (AID 1259364). Also: potency is read from the fitted curve at half-maximal effect.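 Also: wild-type HCT-116 cells with endogenous class I/II HDAC activity; nearly all actives have a fitted effect of over 45% in size.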 The gist of the method: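 Relative class I and II HDAC activity is taken from the luminogenic signal in HCT-116 cells, with compound exposure 2 hr and reagent development 30 min at room temperature.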
Test [5] is described as follows: qHTS assay to identify small molecule HDAC inhibitors - cell viability counter screen (AID 1259365). Also: series mostly up to about 92 µM; nearly all actives have a fitted effect of over 50% in size. The gist of the method:
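Wild-type HCT-116 cells, 1,500/well, cultured overnight, then compound-treated 2 h at 37 C. Viability measured as ATP luminescence with CellTiter-Glo after 30 min at room temperature.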

The nature of test [6]: qHTS assay to identify small molecule agonists of the sonic hedgehog signaling (Shh) pathway - cell viability counter screen (AID 1259366). Also: nearly all actives have a fitted effect of over 50% in size. The gist of the method: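 NIH/3T3-derived Gli1-Luc reporter cells, 2,000 per well, received compound after 4 h and were treated about 23 h at 37C. Viability measured in the same wells by CellTiter-Fluor fluorescence after 1 h.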
Test [7] can be described thus: qHTS assay to identify small molecule antagonists of the sonic hedgehog signaling (Shh) pathway - cell viability counter screen (AID 1259367). Also: nearly all actives have a fitted effect of over 55% in size. Also: potency is read from the fitted curve at half-maximal effect. The gist of the method:
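After a 4 hr settling period, 3T3 Gli1-Luc cells were treated with DMSO-dissolved chemicals and conditioned medium, kept 24 hr at 37C in 5% CO2, and assayed for viability by CellTiter-Fluor fluorescence following 1 hr reagent incubation.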

Test [8] can be described thus: qHTS assay to identify small molecule agonists of the sonic hedgehog signaling (Shh) pathway (AID 1259368; calls by dose curve;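 also: NIH/3T3-derived 3T3Gli1-Luc cells carrying a stable Gli1-driven firefly luciferase reporter; series mostly up to about 92 µM; nearly all actives have a fitted effect of over 15% in size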). The gist of the method: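 Mouse fibroblast (NIH/3T3) reporter cells with stably integrated Gli1-Luc were treated 24 hr with compound; firefly luciferase luminescence served as the read-out.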
Test [9] in a line: qHTS assay to identify small molecule antagonists of the sonic hedgehog signaling (Shh) pathway (AID 1259369; calls by dose curve; also: nearly all actives have a fitted effect of over 45% in size). The gist of the method: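 Conditioned medium drives Shh signalling in 3T3Gli1-Luc cells; compounds in DMSO co-applied, 24hr at 37 C, then luciferase luminescence.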
For test [10], the target named is Estrogen receptor beta (Homo sapiens) (UniProt Q92731). The test can be described thus: qHTS assay to identify small molecule agonists of the estrogen receptor beta (ER-beta) signaling pathway (AID 1259377; active = well fitted activation curve with a large enough effect in the signal ratio in the repeat runs, not every such curve was filed as active; the % refers to the signal ratio). The gist of the method: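 ER-beta-UAS-bla HEK293T cells in medium with 2% charcoal-stripped FBS were exposed to compounds for 16 h at 37C. Beta-lactamase reporter activity was read as fluorescence after 2 h with LiveBLAzer B/G FRET substrate at room temperature.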

The target is the same in test [11]. In words: qHTS assay to identify small molecule antagonists of the estrogen receptor beta (ER-beta) signaling pathway (AID 1259378; active = well fitted inhibition curve with a large enough effect in the signal ratio in the repeat runs, not every such curve was filed as active; the % refers to the signal ratio). The gist of the method:
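ER-beta-UAS-bla HEK293T (GripTite) cells in 2% charcoal-stripped FBS medium were preincubated 6 hr at 37C, dosed with compound, then stimulated with 1 nM E2 (final) for 16 hr; beta-lactamase reporter read by B/G FRET fluorescence after 2 hr substrate loading.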

Test [12] in a line: qHTS assay to identify small molecule agonists of the androgen receptor (AR) signaling pathway in the presence of an antagonist - cell viability counter screen (AID 1259379).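 Also: MDA-kb2 human breast cancer cells carrying an MMTV luciferase reporter; series mostly up to about 92 µM; nearly all actives have a fitted effect of over 25% in size.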 The gist of the method: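 A CellTiter-Fluor read-out measured viability of MDA-kb2 reporter cells (MMTV promoter with AR and GR response elements). Treatment: nilutamide 3.0uM final with compounds at 15 concentrations, 16 hr, 37C, 0% CO2.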

Test [13] can be described thus: qHTS assay to identify small molecule agonists of the estrogen receptor beta (ER-beta) signaling pathway - cell viability counter screen (AID 1259380). Also: nearly all actives have a fitted effect of over 30% in size. The gist of the method:
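Cells used were ER-beta-UAS-bla HEK293T in medium with 2% charcoal-stripped FBS. They were treated for 16 hr at 37C. Viability came from CellTiter-Glo luminescence.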

Test [14] is described as follows: qHTS assay to identify small molecule antagonists of the estrogen receptor beta (ER-beta) signaling pathway - cell viability counter screen (AID 1259382). Also: series mostly up to about 92 µM; nearly all actives have a fitted effect of over 55% in size. The gist of the method:
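Agonist-stimulated (1nM E2) ER-beta-UAS-bla HEK293T cells are incubated with library compounds for 16 hr at 37C. Cell viability is then assessed in the reporter-assay wells by adding CellTiter-Glo and reading luminescence after 30 min.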

The nature of test [15]: qHTS assay to identify small molecule agonists or antagonists of the thyroid stimulating hormone receptor (TSHR) signaling pathway - wild type cell line counter screen (AID 1259384; calls by dose curve). The gist of the method: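 Wild-type HEK293 cells were plated 18 h at 37 C/5% CO2, pin-dosed with compound plus Ro20-1724 medium, held 30 min at room temperature, then given cAMP-d2 and anti-cAMP-cryptate; fluorescence was read after 1 h. Fifteen concentrations, triplicate.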

In test [16] the target is Estrogen receptor (Homo sapiens) (UniProt P03372). The test can be described thus: qHTS assay to identify small molecule agonists of the estrogen receptor alpha (ER-alpha) signaling pathway in the presence of an antagonist (AID 1259383; calls by dose curve; also: top concentration of the series differs between compounds; nearly all actives have a fitted effect of over 15% in size). The gist of the method:
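Using VM7Luc4E2 cells seeded 24hr before treatment, antagonist ICI-182,780 (10.0nM final) was added, followed by compounds at 15 concentrations. Plates incubated 22hr; ONE-Glo luminescence quantified reporter activity.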

Test [17] can be described thus: qHTS assay to identify small molecule phospholipidosis (PLD) inducers (AID 1259344; active = well fitted curve in the direction sought with a large enough effect; an effect the other way counts as inactive or inconclusive). The gist of the method: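 HepG2 cells grown on collagen I take up LipidTOX Red while exposed to compound for 24 h; after fixation they are imaged at 20x and pit metrics are extracted.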

Chain of Estrogen receptor beta (Homo sapiens) (Q92731 whole entry, looked up): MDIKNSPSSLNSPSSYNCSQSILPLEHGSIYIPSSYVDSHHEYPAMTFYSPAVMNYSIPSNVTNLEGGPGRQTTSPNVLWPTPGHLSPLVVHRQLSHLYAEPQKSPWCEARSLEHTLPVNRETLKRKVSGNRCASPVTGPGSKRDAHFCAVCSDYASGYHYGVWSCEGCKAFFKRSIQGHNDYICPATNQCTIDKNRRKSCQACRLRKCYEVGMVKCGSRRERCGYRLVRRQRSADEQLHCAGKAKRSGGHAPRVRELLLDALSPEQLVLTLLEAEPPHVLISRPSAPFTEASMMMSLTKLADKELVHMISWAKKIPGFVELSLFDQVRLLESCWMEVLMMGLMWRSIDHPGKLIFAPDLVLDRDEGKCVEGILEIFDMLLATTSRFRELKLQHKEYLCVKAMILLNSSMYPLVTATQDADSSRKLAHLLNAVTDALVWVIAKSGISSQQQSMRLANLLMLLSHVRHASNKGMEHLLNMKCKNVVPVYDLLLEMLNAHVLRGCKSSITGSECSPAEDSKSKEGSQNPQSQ
Chain of Estrogen receptor (Homo sapiens) (P03372 whole entry, looked up): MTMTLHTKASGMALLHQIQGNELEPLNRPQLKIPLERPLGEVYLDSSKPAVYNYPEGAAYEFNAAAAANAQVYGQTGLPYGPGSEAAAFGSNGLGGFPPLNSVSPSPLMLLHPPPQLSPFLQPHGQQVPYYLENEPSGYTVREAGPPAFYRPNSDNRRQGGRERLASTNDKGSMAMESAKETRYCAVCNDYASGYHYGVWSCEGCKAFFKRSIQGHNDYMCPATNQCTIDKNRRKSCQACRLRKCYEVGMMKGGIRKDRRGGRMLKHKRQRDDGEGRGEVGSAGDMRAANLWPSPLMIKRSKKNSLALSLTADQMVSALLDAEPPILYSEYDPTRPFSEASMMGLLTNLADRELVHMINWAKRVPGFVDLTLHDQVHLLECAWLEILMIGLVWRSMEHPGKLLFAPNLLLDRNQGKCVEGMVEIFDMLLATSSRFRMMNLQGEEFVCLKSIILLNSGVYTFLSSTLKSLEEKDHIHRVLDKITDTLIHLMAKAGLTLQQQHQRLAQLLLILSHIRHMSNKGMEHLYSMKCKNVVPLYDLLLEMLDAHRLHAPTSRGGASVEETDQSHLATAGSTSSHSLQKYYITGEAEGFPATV

On to `CC1=C(O)C(=O)OC1C` (stereo unspecified), for which the Potency entry in test [1], in test [2], in [4], in test [6], in test [7] and in test [8] was “inactive” throughout. Further, the Potency result in [9], in [11], in [12] and in test [13] was “inactive” throughout. Also, the result in test [3], in [5], in test [10], in test [14] and in test [15] was inactive.
Turning to `COc1ccc(Nc2ccc(OC)cc2)cc1`, the Potency entry in [1], in test [2], in test [6], in [7], in [8] and in test [9] was “inactive” throughout. The Potency result in [11], in [13] and in [16] was “inactive” each time. The outcome in test [3], in [5], in [10], in [14] and in [15] was inactive. Also, the Potency in test [4] was 27.8 µM (active).
`CCOC(=O)[C@H](CCc1ccccc1)N[C@@H](C)C(=O)N1Cc2cc(OC)c(OC)cc2C[C@H]1C(=O)O`: the Potency entry in test [1], in test [2], in [4], in test [6], in [7] and in test [8] was “inactive” throughout. Further, the Potency result in [9], in test [11], in [12], in [13] and in test [16] was “inactive” in each case. Besides, the outcome in test [3], in test [17], in test [5], in test [10], in test [14] and in test [15] was inactive.
For `C=CCCC=C`, the Potency entry in test [1], in [2], in test [4], in test [6], in test [7] and in test [8] was “inactive” each time. The Potency result in test [9], in test [11], in [12], in test [13] and in [16] was “inactive” each time. Moreover, the outcome in test [3], in test [5], in [10], in [14] and in [15] was inactive.
`CCCCN1C[C@H](O)[C@@H](O)[C@H](O)[C@H]1CO`: the Potency result in test [1], in [2], in [4], in test [6], in test [8] and in test [9] was “inactive” each time. In addition, the Potency result in test [12], in test [13] and in test [16] was “inactive” each time. The result in test [3], in test [17], in test [5], in test [14] and in [15] was inactive.
On to `Cc1cc2c(s1)Nc1ccccc1N=C2N1CCN(C)CC1`, for which the Potency result in [1], in test [4], in test [8], in [9], in [12] and in [16] was “inactive” throughout. Also, the Potency in test [2] is 13.3 µM (active); in [7], 5.31 µM (active). Also, the result in test [3], in test [17], in test [5] and in test [14] was inactive.
For the compound `OCc1ccccc1O`, the Potency result in test [1], in test [2], in [4], in [6], in test [7] and in [9] was “inactive” in each case. The Potency entry in test [12] and in test [13] was “inactive” each time. Moreover, the outcome in test [3], in test [17], in [5], in test [14] and in test [15] was inactive.
For `CC(=O)OC1C2(C)CCC(C2)C1(C)C` (stereo unspecified), the Potency result in [1], in test [2], in [4], in test [6], in [7] and in [8] was “inactive” throughout. Also, the Potency result in [9], in [11], in test [12] and in [16] was “inactive” in each case. Also, the outcome in test [3], in [5], in test [10], in test [14] and in test [15] was inactive.
In the case of `CN1[C@@H]2CC[C@H]1CC(OC(=O)c1c[nH]c3ccccc13)C2` (stereo partly specified), the Potency entry in test [1], in test [2], in [4], in test [6], in test [7] and in test [8] was “inactive” in each case. Further, the Potency result in test [11], in test [12] and in [13] was “inactive” each time. Besides, the outcome in test [3], in test [17], in test [5], in [14] and in test [15] was inactive.

The record behind these values is PubChem BioAssay (Tox21).
